# Assay results reported in PubChem BioAssay AID1508601 (ICCB-Longwood Screening Facility, Harvard Medical School, 2020).
# “And” between values parts separate entries of the source, which are not always exact repeats. Identical values can stand only once. Among all 5,700 compounds or so, about 85 (1%) were called active. Cut-off read from the data, not from the text of the source: active = p53-positive nuclei above about 36% (passing the limit was not always enough); inactive = the rest. The list comes from a sample in which actives are over-represented; it also holds similar structures and randomly drawn compounds. Where a structure was tested more than once in an assay, its records may differ in their call.
# Assays:
# [1] = p53 stabilisation in HPV-positive human cells, imaging, p53-positive nuclei imaging, 24 h, 48 h (AID 1508601); conditions: 24/48 h
# [2] = biological target: Cellular tumor antigen p53 (Homo sapiens) (UniProt P04637); experiment: as above; conditions: 24/48 h, stronger effect = higher value
# Sequence of Cellular tumor antigen p53 (Homo sapiens) (P04637 whole entry, looked up): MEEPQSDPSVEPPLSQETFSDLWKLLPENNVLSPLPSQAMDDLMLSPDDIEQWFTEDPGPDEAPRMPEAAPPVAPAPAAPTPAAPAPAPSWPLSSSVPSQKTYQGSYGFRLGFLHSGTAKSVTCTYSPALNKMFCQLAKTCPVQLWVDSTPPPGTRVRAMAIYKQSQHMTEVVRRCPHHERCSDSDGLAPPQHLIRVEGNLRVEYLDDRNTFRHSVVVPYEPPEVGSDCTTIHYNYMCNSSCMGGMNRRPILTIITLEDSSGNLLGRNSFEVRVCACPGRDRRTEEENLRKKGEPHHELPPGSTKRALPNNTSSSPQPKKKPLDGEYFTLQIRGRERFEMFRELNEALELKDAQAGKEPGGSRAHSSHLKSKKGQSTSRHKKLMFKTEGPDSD
# [3] = measured here: cell number at 24 h, Library stock concentration: 80 uM
# [4] = measured here: cell number at 24 h, Library stock concentration: 400 uM
# [5] = measured here: cell number at 24 h, Library stock concentration: 2 mM
# [6] = measured here: cell number at 24 h, Library stock concentration: 10 mM
# [7] = measured here: cell number at 48 h, Library stock concentration: 80 uM
# [8] = measured here: cell number at 48 h, Library stock concentration: 400 uM
# [9] = measured here: cell number at 48 h, Library stock concentration: 2 mM
# [10] = measured here: cell number at 48 h, Library stock concentration: 10 mM
# [11] = Library stock concentration: 80 uM
# [12] = Library stock concentration: 400 uM
# [13] = Library stock concentration: 2 mM
# [14] = Library stock concentration: 10 mM
# [15] = measured here: p53 positive nuclei at 24 h, Library stock concentration: 80 uM
# [16] = measured here: p53 positive nuclei at 24 h, Library stock concentration: 400 uM
# [17] = measured here: p53 positive nuclei at 24 h, Library stock concentration: 2 mM
# [18] = measured here: p53 positive nuclei at 24 h, Library stock concentration: 10 mM
# [19] = measured here: cell number at 24 h, concentration not given here
# [20] = measured here: cell number at 48 h, concentration not given here
# [21] = measured here: p53 positive nuclei at 24 h, concentration not given here
structure (smiles),measurement,setting,value
CS(=O)(=O)c1cccc(CNc2nc(Nc3ccc4c(c3)CCC(=O)N4)ncc2C(F)(F)F)c1,"nuclei count, normalised",[1]; [3],112%
same,"nuclei count, normalised",[1]; [4],104%
same,"nuclei count, normalised",[1]; [5],111%
same,"nuclei count, normalised","[1]; measured here: cell number at 24 h, Library stock concentration: 3.33 mM",70.4%
same,"nuclei count, normalised",[1]; [6],48.4%
same,"nuclei count, normalised",[1]; [7],115%
same,"nuclei count, normalised",[1]; [8],109%
same,"nuclei count, normalised",[1]; [9],115%
same,"nuclei count, normalised","[1]; measured here: cell number at 48 h, Library stock concentration: 3.33 mM",76.2%
same,"nuclei count, normalised",[1]; [10],28.9%
same,"p53-positive nuclei, normalised",[2]; [11],0.032% (inactive)
same,"p53-positive nuclei, normalised",[2]; [12],-0.135% (inactive)
same,"p53-positive nuclei, normalised",[2]; [13],0.159% (inactive)
same,"p53-positive nuclei, normalised",[2]; Library stock concentration: 3.33 mM,-0.301% (inactive)
same,"p53-positive nuclei, normalised",[2]; [14],1.33% (inactive)
same,"p53-positive nuclei, normalised",[2]; [15],-0.0118%
same,"p53-positive nuclei, normalised",[2]; [16],-0.00681%
same,"p53-positive nuclei, normalised",[2]; [17],0.177%
same,"p53-positive nuclei, normalised","[2]; measured here: p53 positive nuclei at 24 h, Library stock concentration: 3.33 mM",-0.516%
same,"p53-positive nuclei, normalised",[2]; [18],0.847%
CNC(=O)c1ccc(Nc2ncc(C(F)(F)F)c(NCc3nccnc3N(C)S(C)(=O)=O)n2)cc1,"nuclei count, normalised","[1]; measured here: cell number at 24 h, Library stock concentration: 46 uM",91.8%
same,"nuclei count, normalised","[1]; measured here: cell number at 24 h, Library stock concentration: 278 uM",82%
same,"nuclei count, normalised","[1]; measured here: cell number at 24 h, Library stock concentration: 1.67 mM",95.8%
same,"nuclei count, normalised",[1]; [6],47.5%
same,"nuclei count, normalised","[1]; measured here: cell number at 48 h, Library stock concentration: 46 uM",91.6%
same,"nuclei count, normalised","[1]; measured here: cell number at 48 h, Library stock concentration: 278 uM",86.7%
same,"nuclei count, normalised","[1]; measured here: cell number at 48 h, Library stock concentration: 1.67 mM",108%
same,"nuclei count, normalised",[1]; [10],33.5%
same,"p53-positive nuclei, normalised",[2]; Library stock concentration: 46 uM,-0.225% (inactive)
same,"p53-positive nuclei, normalised",[2]; Library stock concentration: 278 uM,-0.256% (inactive)
same,"p53-positive nuclei, normalised",[2]; Library stock concentration: 1.67 mM,0.138% (inactive)
same,"p53-positive nuclei, normalised",[2]; [14],14.9% (inactive)
same,"p53-positive nuclei, normalised","[2]; measured here: p53 positive nuclei at 24 h, Library stock concentration: 46 uM",-0.00777%
same,"p53-positive nuclei, normalised","[2]; measured here: p53 positive nuclei at 24 h, Library stock concentration: 278 uM",-0.0569%
same,"p53-positive nuclei, normalised","[2]; measured here: p53 positive nuclei at 24 h, Library stock concentration: 1.67 mM",0.153%
same,"p53-positive nuclei, normalised",[2]; [18],8.89%
CN(c1ccccc1CNc1nc(Nc2ccc3c(c2)CC(=O)N3)ncc1C(F)(F)F)S(C)(=O)=O,"nuclei count, normalised",[1]; [3],112% and 102%
same,"nuclei count, normalised",[1]; [4],112% and 102%
same,"nuclei count, normalised",[1]; [5],83.1% and 86.6%
same,"nuclei count, normalised",[1]; [6],33.4% and 36.5%
same,"nuclei count, normalised",[1]; [7],116% and 109%
same,"nuclei count, normalised",[1]; [8],120% and 115%
same,"nuclei count, normalised",[1]; [9],81.2% and 88.6%
same,"nuclei count, normalised",[1]; [10],22.6% and 25.6%
same,"p53-positive nuclei, normalised",[2]; [11],-0.0383% (inactive) and 0.0654% (inactive)
same,"p53-positive nuclei, normalised",[2]; [12],0.0612% (inactive) and 0.141% (inactive)
same,"p53-positive nuclei, normalised",[2]; [13],1.2% (inactive) and 0.96% (inactive)
same,"p53-positive nuclei, normalised",[2]; [14],55.4% (inactive) and 54.9% (active)
same,"p53-positive nuclei, normalised",[2]; [15],-0.06% and 0.248%
same,"p53-positive nuclei, normalised",[2]; [16],0.0578% and 0.322%
same,"p53-positive nuclei, normalised",[2]; [17],0.201% and 0.404%
same,"p53-positive nuclei, normalised",[2]; [18],43.5% and 27.2%
CCCCC/C=C/C=C1/C=CC(=O)[C@@H]1C/C=C\CCCC(=O)O,"nuclei count, normalised",[1]; [19],106%
same,"nuclei count, normalised",[1]; [20],102%
same,"p53-positive nuclei, normalised",[2]; concentration not given here,0.0559% (inactive)
same,"p53-positive nuclei, normalised",[2]; [21],0.0826%
O=C(O)CCC/C=C\C[C@@H]1[C@@H](/C=C/[C@@H](O)COc2ccccc2)[C@H](O)C[C@@H]1O,"nuclei count, normalised",[1]; [19],96%
same,"nuclei count, normalised",[1]; [20],102%
same,"p53-positive nuclei, normalised",[2]; concentration not given here,-0.0602% (inactive)
same,"p53-positive nuclei, normalised",[2]; [21],-0.00687%
O=C(N[C@@H](CO)[C@H](O)c1ccc([N+](=O)[O-])cc1)C(Cl)Cl,"nuclei count, normalised",[1]; [19],109%
same,"nuclei count, normalised",[1]; [20],107%
same,"p53-positive nuclei, normalised",[2]; concentration not given here,-0.175% (inactive)
same,"p53-positive nuclei, normalised",[2]; [21],-0.247%
CC(=O)Nc1ccc(S(=O)(=O)Nc2ccc([N+](=O)[O-])cc2)cc1,"nuclei count, normalised",[1]; [19],87.2%
same,"nuclei count, normalised",[1]; [20],92.6%
same,"p53-positive nuclei, normalised",[2]; concentration not given here,-0.0672% (inactive)
same,"p53-positive nuclei, normalised",[2]; [21],0.0938%
COC(=O)C#Cc1ccc([N+](=O)[O-])cc1,"nuclei count, normalised","[1]; measured here: cell number at 24 h, Library stock concentration: 500 nM",110%
same,"nuclei count, normalised","[1]; measured here: cell number at 24 h, Library stock concentration: 1.5 uM",114%
same,"nuclei count, normalised","[1]; measured here: cell number at 24 h, Library stock concentration: 4.6 uM",106%
same,"nuclei count, normalised","[1]; measured here: cell number at 24 h, Library stock concentration: 13.7 uM",116%
same,"nuclei count, normalised","[1]; measured here: cell number at 24 h, Library stock concentration: 41 uM",110%
same,"nuclei count, normalised","[1]; measured here: cell number at 24 h, Library stock concentration: 123 uM",103%
same,"nuclei count, normalised","[1]; measured here: cell number at 24 h, Library stock concentration: 370 uM",118%
same,"nuclei count, normalised","[1]; measured here: cell number at 24 h, Library stock concentration: 1.111 mM",107%
same,"nuclei count, normalised","[1]; measured here: cell number at 24 h, Library stock concentration: 3.333 mM",74.6%
same,"nuclei count, normalised",[1]; [6],49.2%
same,"nuclei count, normalised","[1]; measured here: cell number at 48 h, Library stock concentration: 500 nM",111%
same,"nuclei count, normalised","[1]; measured here: cell number at 48 h, Library stock concentration: 1.5 uM",112%
same,"nuclei count, normalised","[1]; measured here: cell number at 48 h, Library stock concentration: 4.6 uM",112%
same,"nuclei count, normalised","[1]; measured here: cell number at 48 h, Library stock concentration: 13.7 uM",112%
same,"nuclei count, normalised","[1]; measured here: cell number at 48 h, Library stock concentration: 41 uM",114%
same,"nuclei count, normalised","[1]; measured here: cell number at 48 h, Library stock concentration: 123 uM",106%
same,"nuclei count, normalised","[1]; measured here: cell number at 48 h, Library stock concentration: 370 uM",117%
same,"nuclei count, normalised","[1]; measured here: cell number at 48 h, Library stock concentration: 1.111 mM",108%
same,"nuclei count, normalised","[1]; measured here: cell number at 48 h, Library stock concentration: 3.333 mM",69.9%
same,"nuclei count, normalised",[1]; [10],32.5%
same,"p53-positive nuclei, normalised",[2]; Library stock concentration: 500 nM,-0.248% (inactive)
same,"p53-positive nuclei, normalised",[2]; Library stock concentration: 1.5 uM,0.113% (inactive)
same,"p53-positive nuclei, normalised",[2]; Library stock concentration: 4.6 uM,-0.0386% (inactive)
same,"p53-positive nuclei, normalised",[2]; Library stock concentration: 13.7 uM,0.351% (inactive)
same,"p53-positive nuclei, normalised",[2]; Library stock concentration: 41 uM,-0.0492% (inactive)
same,"p53-positive nuclei, normalised",[2]; Library stock concentration: 123 uM,0.00469% (inactive)
same,"p53-positive nuclei, normalised",[2]; Library stock concentration: 370 uM,0.132% (inactive)
same,"p53-positive nuclei, normalised",[2]; Library stock concentration: 1.111 mM,-0.122% (inactive)
same,"p53-positive nuclei, normalised",[2]; Library stock concentration: 3.333 mM,0.307% (inactive)
same,"p53-positive nuclei, normalised",[2]; [14],69.2% (active)
same,"p53-positive nuclei, normalised","[2]; measured here: p53 positive nuclei at 24 h, Library stock concentration: 500 nM",-0.0875%
same,"p53-positive nuclei, normalised","[2]; measured here: p53 positive nuclei at 24 h, Library stock concentration: 1.5 uM",-0.0262%
same,"p53-positive nuclei, normalised","[2]; measured here: p53 positive nuclei at 24 h, Library stock concentration: 4.6 uM",-0.0872%
same,"p53-positive nuclei, normalised","[2]; measured here: p53 positive nuclei at 24 h, Library stock concentration: 13.7 uM",0.099%
same,"p53-positive nuclei, normalised","[2]; measured here: p53 positive nuclei at 24 h, Library stock concentration: 41 uM",0.0546%
same,"p53-positive nuclei, normalised","[2]; measured here: p53 positive nuclei at 24 h, Library stock concentration: 123 uM",-0.148%
same,"p53-positive nuclei, normalised","[2]; measured here: p53 positive nuclei at 24 h, Library stock concentration: 370 uM",-0.0792%
same,"p53-positive nuclei, normalised","[2]; measured here: p53 positive nuclei at 24 h, Library stock concentration: 1.111 mM",-0.148%
same,"p53-positive nuclei, normalised","[2]; measured here: p53 positive nuclei at 24 h, Library stock concentration: 3.333 mM",0.591%
same,"p53-positive nuclei, normalised",[2]; [18],73.8%
